Assay [1] can be described thus: qHTS profiling of the MIPE4 collection as inhibitors of Plasmodium falciparum (3D7) proliferation (AID 743344).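 Further: scaled between DMSO vehicle wells and 0.29 µM artemisinin as full inhibition.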 To be noted: P. falciparum 3D7 in erythrocytes, SYBR Green DNA fluorescence, 72 h; at 28.5 µM unless noted. In short, it runs like this: (§1)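 Erythrocytes infected with P. falciparum (0.3% parasitemia, 2.5% hematocrit) incubated with compounds 72 h at 37 C, 5% CO2. Lysis with saponin/Triton buffer containing SYBR Green I, overnight at room temperature in the dark; DNA fluorescence (485/535 nm) normalised to 0.29 uM artemisinin and DMSO.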
On the technique in general: qHTS replaces the single test concentration by a dilution series.

The nature of assay [2]: qHTS profiling of the MIPE4 collection as inhibitors of Plasmodium falciparum (DD2) proliferation (AID 743345). The conditions noted are these: P. falciparum Dd2 in erythrocytes, SYBR Green DNA, 72 h; at 28.5 µM unless noted. Put shortly:
as §1

Assay [3] in a line: qHTS profiling of the MIPE4 collection as inhibitors of Plasmodium falciparum (DD2) proliferation (Rep 2) (AID 743346). To be noted: P. falciparum Dd2 in erythrocytes, SYBR Green DNA, 72 h; at 28.5 µM unless noted. In short, it runs like this: as §1
A short description of assay [4]: qHTS profiling of the MIPE4 collection as inhibitors of Plasmodium falciparum (HB3) proliferation (AID 743347).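 Further: plate controls were DMSO vehicle wells for no effect and artemisinin wells for full effect.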 To be noted: P. falciparum HB3 in erythrocytes, SYBR Green DNA, 72 h; at 28.5 µM unless noted. In short, it runs like this:
as §1

Assay [5] can be described thus: High-throughput drug toxicity screening in the BPDCN cell line Gen2.2 (AID 1224824). To be noted: Gen2.2 BPDCN cells; at 45.8 µM (top of the series) unless noted. In short, it runs like this: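 Seed 500 exponentially growing Gen2.2 cells/well; add compounds by pin tool; incubate 48 h, 37 °C, 5% CO2; add CellTiter-Glo, 15 min RT; read luminescence. % activity vs DMSO (100%) and bortezomib (0%).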

Assay [6] can be described thus: High-throughput drug toxicity screening in the BPDCN cell line Cal-1 (AID 1224825). The conditions noted are these: Cal-1 BPDCN cell viability, qHTS; at 45.8 µM (top of the series) unless noted. Put shortly: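 Cal-1 cells, 500 per well in phenol-red-free RPMI with 10% FBS, exposed to compounds for 48 hours at 37C, 5% CO2. Viability read by CellTiter-Glo luminescence; percent activity normalized to DMSO (100%) and 9.2 uM bortezomib final (0%).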

Assay [7] is described as follows: qHTS assay for measurement of the activity of small molecule inhibitors on Zika virus induced Caspase-3 activity in human iPSC derived neural progenitor cells (hNPCs) (AID 1224857; active means well fitted curve in the direction sought with a large enough effect; an effect the other way counts as inactive or inconclusive; further: nearly all actives have a fitted effect of over 65% in size; further: potency means the concentration at half of the fitted maximal effect). In short, it runs like this:
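Caspase-3/7 induction by a 6-hour ZIKV infection was quantified with a luminescent Caspase-Glo 3/7 reagent incubated 30 minutes at room temperature. Compounds were preincubated with hNPCs for 1 hour; inhibition was calculated against uninfected and infected control wells.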

Assay [8] can be described thus: qHTS assay for measurement of the activity of small molecule inhibitors on Zika virus induced Caspase-3 activity in human astrocytoma cells (AID 1224859; active means well fitted curve in the direction sought with a large enough effect; an effect the other way counts as inactive or inconclusive; further: potency means the concentration at half of the fitted maximal effect). In short, it runs like this: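 In SNB-19 cells plated at 250 cells/well and grown 16-20 h, compounds were applied 1 h before ZIKV (2 FFU/cell). Six hours later caspase-3/7 luminescence was recorded.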
A short description of assay [9]: qHTS Screen of the MIPE 4.0 Collection Against Ewings Sarcoma (RDES) (AID 1259252; active means well fitted curve in the direction sought with a large enough effect; an effect the other way counts as inactive or inconclusive; further: potency means the concentration at half of the fitted maximal effect; nearly all actives have a fitted effect of over 35% in size). In short, it runs like this:
(§2)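 Viability screen: 48 h incubation at 37C, 95% humidity, 5% CO2 with serially titrated compound, followed by CellTiter-Glo readout.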

A short description of assay [10]: qHTS Screen of the MIPE 4.0 Collection Against Ewings Sarcoma (TC32) (AID 1259256; active means well fitted curve in the direction sought with a large enough effect; an effect the other way counts as inactive or inconclusive; further: potency means the concentration at half of the fitted maximal effect; nearly all actives have a fitted effect of over 45% in size). Put shortly:
as §2

The nature of assay [11]: qHTS profiling for inhibitors of Plasmodium falciparum (HB3) proliferation (AID 743324; active means well fitted curve in the direction sought with a large enough effect; an effect the other way counts as inactive or inconclusive;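 further: 100% = DMSO vehicle wells and 0% = artemisinin-treated control wells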). The conditions noted are these: Plasmodium falciparum HB3 blood-stage proliferation; at 28.7 µM (top of the series) unless noted. In short, it runs like this:
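P. falciparum HB3 grown in erythrocytes (0.3% parasitemia, 2.5% hematocrit final) with compound for 72 h at 37 C, 5% CO2. Parasite DNA detected by SYBR Green after saponin/triton lysis overnight; normalized to 0.29 uM artemisinin and DMSO.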

Assay [12] in a line: Identifying Small Molecule Inhibitors of Pancreatic Cancer Stem Cells (Panc1, Spheroid) (AID 1259359; active means well fitted curve in the direction sought with a large enough effect; an effect the other way counts as inactive or inconclusive;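 further: potency means the concentration at half of the fitted maximal effect; compound exposure lasted 48 h before reading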). Put shortly: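 Luminescent ATP readout (CellTiter-Glo) quantifies surviving cells after a 48 h drug incubation. Normalization uses DMSO wells as no inhibition and media-only wells as full inhibition; bortezomib served as positive control.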
Assay [13] can be described thus: Identifying Small Molecule Inhibitors of Pancreatic Cancer Stem Cells (A278, Adherent) (AID 1259361; active means well fitted curve in the direction sought with a large enough effect; an effect the other way counts as inactive or inconclusive;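 further: viability read after 48 h compound exposure; nearly all actives have a fitted effect of over 35% in size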). In short, it runs like this: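 Monolayer and spheroid cultures are compared. Spheroids form over 14 days in stem cell medium on hydrogel-coated low-attachment plates, then are exposed to compound for 48 h before CellTiter-Glo luminescence.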

Results on nine compounds are retold here after PubChem BioAssay (NCATS).

The structures appear in SMILES notation. Inconclusive results are not listed. The source made the active and inactive calls. Unless noted, how the calls were made is not given here.

`Cc1cc(-c2ncc(CC(=O)Nc3ccc(-c4cnccn4)cn3)cc2C)ccn1` came in with a parasite growth, % of DMSO control in [1] of 36.5%. Moreover, the parasite growth remaining, % of DMSO control (lower = more inhibition) in assay [2] was determined as 87.9%. Moreover, in assay [3], the parasite growth, % of control (lower = inhibition) came to 71.8%. This compound also came in with a growth, % of control in assay [4] of 52.1%. Besides, the cell viability, % of control (lower = more cytotoxic) in [5] turned out to be 267%. For the same compound, the viability (% of control) in assay [6] worked out at 97%. The Potency result in assay [7] and in assay [8] was “inactive” throughout. Moreover, the figures for the Potency in [9] and in assay [10] were 16.6 µM (active) and 23.5 µM (active), respectively.

`Cc1cccc(-c2[nH]c(C(C)(C)C)nc2-c2ccc3c(c2)OCO3)n1` registered a parasite growth remaining, % of DMSO control (lower = more inhibition) in assay [2] of 19.7%. This compound had a parasite growth, % of control (lower = inhibition) in assay [3] of 10.1%. In [4], this compound had a growth, % of control of 8.33%. Besides, in [5], the cell viability, % of control (lower = more cytotoxic) was 235%. For the same compound, the viability (% of control) in [6] came to 17.9%. In addition, the Potency result in assay [7] and in [8] was “inactive” each time. Further, the Potency in assay [9] was 8.33 µM (active); in [10] it was 10.5 µM (active).

Regarding `CC(C)N(CCCNC(=O)Nc1ccc(C(C)(C)C)cc1)C[C@H]1O[C@@H](n2cc(Br)c3c(N)ncnc32)[C@H](O)[C@H]1O`, the parasite growth remaining, % of DMSO control (lower = more inhibition) in [2] was 7.13%. The compound also showed a parasite growth, % of control (lower = inhibition) in assay [3] of 9.5%. In [4], this compound returned a growth, % of control of 7.54%. Also, the cell viability, % of control (lower = more cytotoxic) in [5] worked out at 116%. The viability (% of control) in assay [6] was determined as 61.2%. The Potency result in assay [7] and in assay [8] was “inactive” throughout. The Potency was 23.5 µM (active) in assay [9] and 20.9 µM (active) in [10].

Consider `CNC1CCC(N(Cc2cccc(-c3ccncc3)c2)C(=O)c2sc3ccccc3c2Cl)CC1` (stereo not drawn), for which the parasite growth remaining, % of DMSO control (lower = more inhibition) in assay [2] was 7.31%. Moreover, the parasite growth, % of control (lower = inhibition) in assay [3] worked out at 9.91%. Moreover, the growth, % of control in assay [4] came out at 6.96%. Moreover, the cell viability, % of control (lower = more cytotoxic) in [5] came to 3.76%. The viability (% of control) in [6] worked out at 1.63%. In addition, the Potency entry in assay [7] and in [8] was “inactive” in each case. The values for the Potency in assay [9] and in assay [10] were 26.4 µM (active) and 20.9 µM (active), respectively.

On to `Cc1ccc(C(=O)N(CCCN)[C@@H](c2nc3cc(Cl)ccc3c(=O)n2Cc2ccccc2)C(C)C)cc1`, for which the remaining proliferation (% of control), lower = more inhibition in [11] is 0.0585%. In assay [1], the parasite growth, % of DMSO control worked out at 4.61%. Besides, the parasite growth remaining, % of DMSO control (lower = more inhibition) in assay [2] is 7.03%. This compound came in with a parasite growth, % of control (lower = inhibition) in [3] of 13.3%. The same compound showed a growth, % of control in [4] of 6.88%. Further, the cell viability, % of control (lower = more cytotoxic) in assay [5] was 4.1%. The compound also had a viability (% of control) in assay [6] of 3.23%. Moreover, the Potency entry in assay [7] and in [8] was “inactive” in each case. Besides, the values for the Potency in [9] and in assay [12] were 0.0017 µM (active) and 0.003 µM (active), respectively. Besides, the IC50 (viability decrease) in assay [13] was 0.0047 µM (active).

On to `Cc1cc(C(C)Nc2ccccc2)c2nc(N3CCOCC3)cc(=O)n2c1` (stereo not drawn), for which the parasite growth, % of DMSO control in [1] was determined as 11.8%. The parasite growth remaining, % of DMSO control (lower = more inhibition) in assay [2] was determined as 71.3%. This compound displayed a parasite growth, % of control (lower = inhibition) in assay [3] of 31.1%. Besides, the cell viability, % of control (lower = more cytotoxic) in assay [5] is 47.8%. The same compound showed a viability (% of control) in assay [6] of 62.3%. In addition, the Potency result in assay [7] and in assay [8] was “inactive” each time. The Potency in [9] and in [10] was 23.5 µM (active) throughout.

In assay [1], `O=C(c1ccc(F)c(F)c1Nc1ccc(I)cc1F)N1CC(O)([C@H]2CCCCN2)C1` came in with a parasite growth, % of DMSO control of 11%. This compound registered a parasite growth remaining, % of DMSO control (lower = more inhibition) in assay [2] of 11.1%. The same compound showed a parasite growth, % of control (lower = inhibition) in [3] of 20.2%. In addition, the growth, % of control in [4] amounted to 4.74%. Also, in assay [5], the cell viability, % of control (lower = more cytotoxic) was 3.78%. Besides, the viability (% of control) in assay [6] amounted to 2.16%. Also, the Potency result in assay [7] and in assay [8] was “inactive” throughout. Moreover, the Potency is 26.4 µM (active) in [9] and 20.9 µM (active) in [10].

For `Oc1ccc(C=Cc2cc(O)cc(O)c2)cc1`, the parasite growth, % of DMSO control in [1] was found to be 49.1%. In [2], this compound gave a parasite growth remaining, % of DMSO control (lower = more inhibition) of 96.9%. Further, the parasite growth, % of control (lower = inhibition) in assay [3] came out at 40.6%. Moreover, the growth, % of control in assay [4] turned out to be 13%. In addition, in assay [5], the cell viability, % of control (lower = more cytotoxic) was 240%. The same compound yielded a viability (% of control) in assay [6] of 39.4%. In addition, the Potency in [7] was 11.8 µM (active); in assay [8] it was 6.62 µM (active); in assay [9], 18.7 µM (active); in assay [10] it was 18.7 µM (active).

Turning to `Cn1cnc(-c2cc3nccc(Oc4ccc(NC(=S)NC(=O)Cc5ccccc5)cc4F)c3s2)c1`, the parasite growth, % of DMSO control in assay [1] is 8.29%. The parasite growth remaining, % of DMSO control (lower = more inhibition) in assay [2] amounted to 23.6%. In addition, in assay [3], the parasite growth, % of control (lower = inhibition) was found to be 28.5%. This compound also came in with a growth, % of control in assay [4] of 12%. For the same compound, the cell viability, % of control (lower = more cytotoxic) in [5] stood at 131%. In addition, in assay [6], the viability (% of control) was found to be 8.37%. The Potency entry in [7] and in [8] was “inactive” each time. Also, the Potency is 20.9 µM (active) in assay [9] and 18.7 µM (active) in assay [10].
